Results: the supplement of paper PMC13380429

Tests used:
[1] = tested on: Vero E6 infected with SARS-CoV-2; assay: morphology score (similarity to uninfected cells); higher = more like uninfected cells; details: 24 h
[2] = tested on: Vero E6 infected with SARS-CoV-2; assay: SARS-CoV-2 infection rate relative to infected DMSO; higher = more infection, active = 60 or less; details: 24 h

Row | SMILES | morphology score [1] | SARS-CoV-2 infection rate [2]
1 | Cc1cc(N)c2ccccc2[n+]1CCCCCCCCCC[n+]1c(C)cc(N)c2ccccc21 [dequalinium] (10 µM) | 0.175 | 94% (inactive)
2 | CCCCOc1ccc(CC(=O)NO)cc1 [bufexamac] (10 µM) | 0.234 | 94% (inactive)
3 | CCc1ccc(Cc2ccc3c(c2)[C@]2(OC3)O[C@H](CO)[C@@H](O)[C@H](O)[C@H]2O)cc1 [tofogliflozin] (10 µM) | 0.023 | 94.5% (inactive)
4 | CC1(C)CC(=O)c2c(C(F)(F)F)nn(-c3ccc(C(N)=O)c(N[C@H]4CC[C@H](OC(=O)CN)CC4)c3)c2C1 (10 µM) | 0.127 | 108% (inactive)
5 | CC(=O)OCC(=O)[C@@]1(O)CC[C@H]2[C@@H]3CCC4=CC(=O)C=C[C@]4(C)[C@@]3(F)[C@@H](O)C[C@@]21C [isoflupredone-acetate] (10 µM) | 0.155 | 98% (inactive)
6 | c1cc(-c2sc(-c3ccncc3)c(-c3ccncc3)c2-c2ccncc2)ccn1 (10 µM) | 0.0438 | 93% (inactive)
7 | CCOc1ccc(/C=C2\NCCc3cc(OCC)c(OCC)cc32)cc1OCC [drotaverine] (10 µM) | 0.156 | 104% (inactive)
8 | Nc1nc(F)nc2c1ncn2[C@@H]1O[C@H](CO)[C@@H](O)[C@@H]1O [fludarabine] (10 µM) | -0.0436 | 107% (inactive)
9 | COc1ccc2[nH]c([S@@+]([O-])Cc3ncc(C)c(OC)c3C)nc2c1 [esomeprazole] (10 µM) | -0.181 | 110% (inactive)
10 | C=C[C@H]1CN2CC[C@H]1C[C@H]2[C@H](O)c1ccnc2ccccc12 [cinchonidine] (10 µM) | -0.111 | 112% (inactive)
11 | O=Nc1c(-c2c(O)[nH]c3ccccc23)[nH]c2ccccc12 [indirubin-3-monoxime] (0.833333 µM) | 0.00718 | 106% (inactive)
12 | O=C(NCCCN1CCOCC1)c1cnn2c(-c3ccccc3)cc(-c3ccccc3)nc12 [reversan] (10 µM) | 0.226 | 98% (inactive)
13 | C[N+]1(C)[C@@H]2C[C@@H](OC(=O)C(O)(c3cccs3)c3cccs3)C[C@H]1[C@@H]1O[C@@H]12 [tiotropium] (10 µM) | 0.0776 | 100% (inactive)
14 | O=C(NCc1cccc(O)c1)Nc1nc(-c2ccncc2)cs1 (10 µM) | 0.392 | 97.8% (inactive)
15 | CCN(CC)C(=O)/C(C#N)=C/c1cc(O)c(O)c([N+](=O)[O-])c1 [entacapone] (10 µM) | 0.149 | 102% (inactive)
16 | OB1OCc2cc(Cl)ccc21 (10 µM) | -0.0961 | 106% (inactive)
17 | c1ccc2c(c1)[I+]c1ccccc1-2 [diphenyleneiodonium] (0.833333 µM) | 0.143 | 108% (inactive)
18 | Clc1ccc([C@]23CNC[C@H]2C3)cc1Cl [amitifadine] (10 µM) | 0.0575 | 110% (inactive)
19 | C#C[C@]1(O)CC[C@H]2[C@@H]3CCC4=Cc5oncc5C[C@]4(C)[C@H]3CC[C@@]21C [danazol] (10 µM) | 0.377 | 72% (inactive)

Row | SMILES | morphology score [1] | SARS-CoV-2 infection rate [2]
20 | O=C(CCCN1CCC2(CC1)C(=O)N(Cc1cccc(F)c1)CN2c1ccccc1)c1ccc(F)cc1 [3'-fluorobenzylspiperone] (0.833333 µM) | 0.325 | 103% (inactive)
21 | C[C@]12CC[C@H]3[C@@H](CC[C@@]45O[C@@H]4C(O)=C(C#N)C[C@]35C)[C@@H]1CC[C@@H]2O [trilostane] (10 µM) | -0.0579 | 104% (inactive)
22 | Cc1ncc(C[n+]2csc(CCO)c2C)c(N)n1 [thiamine] (10 µM) | 0.119 | 96.5% (inactive)
23 | [Cl][Ru-]([Cl])([Cl])[Cl].[Na+].c1ccc2[nH]ncc2c1.c1ccc2[nH]ncc2c1 (10 µM) | 0.443 | 43% (active)
24 | Cc1c(OCC(F)(F)F)ccnc1C[S+]([O-])c1nc2ccccc2[nH]1 (centres undefined) [lansoprazole] (10 µM) | 0.115 | 99% (inactive)
25 | CCCCCCCCCCC[C@@H](C[C@@H]1OC(=O)[C@H]1CCCCCC)OC(=O)[C@H](CC(C)C)NC=O [orlistat] (10 µM) | 0.226 | 100% (inactive)
26 | O=c1[nH]c2ccccc2n1CCCN1CCN(C(c2ccccc2)c2ccccc2)CC1 [oxatomide] (10 µM) | -0.0451 | 106% (inactive)
27 | Cc1c(O)c(=O)ccn1C [deferiprone] (10 µM) | -0.123 | 98% (inactive)
28 | O=c1c(O[C@@H]2O[C@H](CO)[C@H](O)[C@H](O)[C@H]2O)c(-c2ccc(O)c(O)c2)oc2cc(O)cc(O)c12 [hyperin] (10 µM) | -0.0819 | 112% (inactive)
29 | CCS(=O)(=O)c1ccc2oc(-c3ccc4ccccc4c3)nc2c1 [ezutromid] (10 µM) | 0.174 | 98.5% (inactive)
30 | Cn1nnc(-c2ccc(-c3ccc(N4C[C@H](CO)OC4=O)cc3F)cn2)n1 [tedizolid] (10 µM) | 0.127 | 100% (inactive)
31 | CCCn1c(=O)c2nc(-c3ccccc3)[nH]c2n(CCC)c1=O [1,3-dipropyl-8-phenylxanthine] (10 µM) | 0.102 | 104% (inactive)
32 | COc1cc(N2CCC(N3CCN(C)CC3)CC2)ccc1Nc1ncnc(Nc2ccccc2S(=O)(=O)C(C)C)n1 (0.833333 µM) | -0.0307 | 71% (inactive)
33 | Cc1cc(OCc2nc(-c3ccccc3Cl)cs2)ccc1OCC(=O)O [GPR120-modulator-1] (10 µM) | -0.0706 | 100% (inactive)
34 | N[C@@H](CCNCc1ccc(Cl)cc1)C(=O)N1CCCCC1 (10 µM) | -0.159 | 107% (inactive)
35 | O=C(O)[C@@H](S)[C@@H](S)C(=O)O [dimercaptosuccinic-acid] (10 µM) | 0.102 | 100% (inactive)
36 | CNCCC(Oc1ccc(C(F)(F)F)cc1)c1ccccc1 (centres undefined) [fluoxetine] (10 µM) | 0.539 | 66% (inactive)
37 | O=C1OC(c2ccc(O)cc2)(c2ccc(O)cc2)c2ccccc21 [phenolphthalein] (10 µM) | 0.0414 | 110% (inactive)
38 | CSc1ccc2c(c1)N(CCC1CCCCN1C)c1ccccc1S2 (centres undefined) [thioridazine] (0.833333 µM) | 0.304 | 109% (inactive)

Row | SMILES | morphology score [1] | SARS-CoV-2 infection rate [2]
39 | C=C1CC[C@@H]2[C@](C)(CO)[C@H](O)CC[C@@]2(C)[C@@H]1C/C=C1/C(=O)OC[C@H]1O [andrographolide] (0.833333 µM) | 0.123 | 106% (inactive)
40 | COc1ccc(N2CCOCC2)c2sc(NC(=O)N3CCC(C)(O)CC3)nc12 [tozadenant] (10 µM) | 0.275 | 97% (inactive)
41 | CC(Cc1ccc(O)cc1)NCC(O)c1cc(O)cc(O)c1 (centres undefined) [fenoterol] (10 µM) | -0.0121 | 106% (inactive)
42 | C[C@@H]1NC(=O)[C@@H](N)CNC(=O)[C@H](C2CCNC(=N)N2)NC(=O)/C(=C/NC(N)=O)NC(=O)[C@H](CNC(=O)CC(N)CCCN)NC1=O.N=C1NCC[C@H]([C@@H]2NC(=O)/C(=C/NC(N)=O)NC(=O)[C@H](CNC(=O)C[C@@H](N)CCCN)NC(=O)[C@H](CO)NC(=O)[C@@H](N)CNC2=O)N1 [capreomycin] (10 µM) | 0.148 | 100% (inactive)
43 | O=C(C[S+]([O-])C(c1ccccc1)c1ccccc1)NO (centres undefined) [adrafinil] (10 µM) | 0.2 | 100% (inactive)
44 | C[n+]1ccc(C(=O)NCc2ccccc2)cc1 [enisamium-iodide] (10 µM) | 0.172 | 90% (inactive)
45 | CC(C)NC(=O)COc1cccc(-c2nc(Nc3ccc4[nH]ncc4c3)c3ccccc3n2)c1 (0.833333 µM) | -0.0169 | 106% (inactive)
46 | Cc1cc(-c2cc(OC(=O)c3ccccc3)ccc2Cl)cc2nnc(Nc3ccc(OCCN4CCCC4)cc3)nc12 (10 µM) | -0.0439 | 114% (inactive)
47 | c1ccc2nc(N3CCNCC3)ccc2c1 [quipazine] (10 µM) | 0.118 | 104% (inactive)
48 | CCOC(=O)c1ccccc1OC(=O)CCCCCCCC(=O)Oc1ccccc1C(=O)OCC (10 µM) | 0.166 | 100% (inactive)
49 | O=C(Nc1cc(-c2ccccc2)nn1-c1ccccc1F)c1ccc([N+](=O)[O-])cc1 (10 µM) | 0.233 | 93.5% (inactive)
50 | COC(=O)C1=C(C)NC(C)=C(C(=O)OC)C1c1ccccc1[N+](=O)[O-] [nifedipine] (10 µM) | -0.0637 | 106% (inactive)
51 | CCCC(=O)C1CCN(c2ncnc3c2CN(C(=O)c2ccc(-c4ccccc4)cc2)CC3)CC1 (10 µM) | 0.0512 | 104% (inactive)
52 | CC(=O)C(=Cc1cc(O)c(O)c([N+](=O)[O-])c1)C(C)=O [nitecapone] (10 µM) | 0.103 | 102% (inactive)
53 | CC(c1cc2ccccc2s1)N(O)C(N)=O (centres undefined) [zileuton] (10 µM) | 0.0704 | 98.5% (inactive)
54 | COc1cc2c(cc1OC)[C@@H](Cc1cc(OC)c(OC)c(OC)c1)[N+](C)(CCCOC(=O)CC/C=C/CCC(=O)OCCC[N+]1(C)CCc3cc(OC)c(OC)cc3[C@H]1Cc1cc(OC)c(OC)c(OC)c1)CC2 (some centres undefined) [mivacurium] (10 µM) | -0.0909 | 104% (inactive)
55 | CO[C@H]1CC[C@@H](C(=O)c2ccc3nc4c(cc3c2)CCCO4)CC1 (10 µM) | 0.0672 | 104% (inactive)
56 | CCCC(=O)Nc1ncnc2c1ncn2[C@@H]1O[C@@H]2COP(=O)(O)O[C@H]2[C@H]1OC(=O)CCC [bucladesine] (10 µM) | 0.0459 | 104% (inactive)
57 | CCCc1cc(C)[nH]c(=O)c1CNC(=O)c1cc(-c2ccc(N3CCN(C(C)C)CC3)nc2)cc2c1cnn2C(C)C (10 µM) | 0.0705 | 110% (inactive)
